According to PubChem BioAssay AID1851 (National Center for Advancing Translational Sciences (NCATS), 2009):
Several values for one entry are separate records, joined by “and”; a condition that tells them apart may be missing. Identical values can stand only once. About 5,700 (36%) of roughly 16,000 compounds were called active. Not shown: some 24% with an inconclusive outcome. Some of the results follow. A number with no mark means an inactive call. The call rests on the fitted dose curve; in most records, active means well fitted curve in the direction sought with a large enough effect; inconclusive means small, poorly fitted or top-dose-only effect, or effect the other way; inactive means no such curve, though single readings can be large or run the other way.

The compounds below were run against Cytochrome P450 1A2 (Homo sapiens) (UniProt P05177) (assay: Cytochrome panel assay with activity outcomes). Conditions: recombinant CYP, pro-luciferin dealkylation, luminescence, p450-cyp1a2; series mostly up to 57.1 µM; activity, negative = inhibition: at the top concentration.
Sequence of Cytochrome P450 1A2 (Homo sapiens) (P05177 whole entry, looked up): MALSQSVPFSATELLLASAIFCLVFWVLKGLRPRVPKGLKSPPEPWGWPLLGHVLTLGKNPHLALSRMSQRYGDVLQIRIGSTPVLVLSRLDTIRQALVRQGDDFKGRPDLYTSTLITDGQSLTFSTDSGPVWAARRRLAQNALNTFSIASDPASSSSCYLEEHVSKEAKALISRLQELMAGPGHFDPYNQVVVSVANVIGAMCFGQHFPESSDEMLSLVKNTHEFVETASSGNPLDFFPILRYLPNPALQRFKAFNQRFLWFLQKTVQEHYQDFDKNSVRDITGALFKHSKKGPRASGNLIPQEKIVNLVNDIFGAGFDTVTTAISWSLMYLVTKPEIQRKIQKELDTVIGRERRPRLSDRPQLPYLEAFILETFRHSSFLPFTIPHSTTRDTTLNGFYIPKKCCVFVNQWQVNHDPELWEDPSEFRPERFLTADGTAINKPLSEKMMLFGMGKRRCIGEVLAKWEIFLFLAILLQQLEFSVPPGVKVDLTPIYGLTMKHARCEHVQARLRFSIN
On the % scale 0 is the no-effect control and ±100 the full control effect.

Row | SMILES | activity, negative = inhibition | AC50
1 | CN1CCN(c2ncc3nc(-c4ccc(Cl)cc4)c(=O)n(Cc4cccs4)c3n2)CC1 | – | 10 µM (active)
2 | Nc1nc(SCCc2ccccc2)c2[nH]cnc2n1 | – | 3.16 µM (active)
3 | c1csc(CNc2ccnc(-c3ccc4c(c3)OCO4)n2)c1 | – | 0.316 µM (active)
4 | COc1cccc(-c2nc(N(C)Cc3ccco3)c3ccccc3n2)c1 | – | 0.316 µM (active)
5 | C[C@H]1COC(=O)[C@H]2CCCN2C(=O)[C@@H](C)COC(=O)[C@H](Cc2ccccc2)NC1=O | -1.22% [at 11.4 µM] | –
6 | CCOC(=O)c1sc(NC(C)=O)nc1-c1ccccc1 | – | 2.82 µM (active)
7 | CC(=O)Nc1cccc(C(=O)OCc2ccc(C(=O)Oc3ccc(Cl)cc3)cc2)c1 | -6.94% | –
8 | COc1cc(NC(=O)c2ccc(COCC(F)(F)F)cc2)cc(OC)c1OC | -21.6% | –
9 | C/C(=N/S(=O)(=O)c1ccc(Cl)c(Cl)c1)OCC(C)(C)C | -4.08% [at 11.4 µM] | –
10 | COCCn1c(=O)c(-c2ccc(Cl)cc2)nc2cnc(N(C)C)nc21 | – | 1 µM (active)
11 | O[C@@](CCN1CCCCC1)(c1ccccc1)[C@@H]1C[C@H]2C=C[C@@H]1C2 | -9.3% [at 25.6 µM] | –
12 | COc1ccc(S(=O)(=O)N2CC3C4C=CC(C4)C3C2)cc1 (stereo unspecified) | -14% | –
13 | CC1=C(CC(=O)O)c2cc(F)ccc2/C1=C\c1ccc(S(C)=O)cc1 (stereo unspecified) | – | 3.98 µM (active) and 12.6 µM (active)
14 | COc1ccc(Cc2nnc(NC(=O)c3cccc([N+](=O)[O-])c3C)s2)cc1 | 8.33% | –
15 | COc1ccc([C@@H]2CC(=O)c3c(O)cc(O[C@H]4O[C@@H](CO[C@H]5O[C@@H](C)[C@@H](O)[C@@H](O)[C@@H]5O)[C@@H](O)[C@@H](O)[C@@H]4O)cc3O2)cc1O | -0.0093% [at 25.6 µM] | –
16 | O=C(CN1C(=O)c2cccc3cccc(c23)C1=O)N1CCCCCC1 | – | 14.1 µM (active)
17 | O=c1c(-c2cc(F)cc(F)c2)nc2cncnc2n1-c1ccccc1 | – | 12.6 µM (active)
18 | Cc1cccc(OCCn2c(S(=O)(=O)O)nc3ccccc32)c1 | -12.6% | –
19 | O=C(CCc1ccc(O)cc1)c1c(O)cc(O)cc1O | – | 6.31 µM (active)
20 | O=C(O)C[C@H](S)C(=O)O | -2.96% [at 11.4 µM] | –
21 | O=C(O)[C@H]1CC=CC[C@@H]1C(=O)Nc1cccc(O)c1 | -18.8% [at 11.4 µM] | –
22 | O=C(Nc1ccccc1)N1CC2(CCN(C(=O)c3ccco3)CC2)C1 | 6.85% | –
23 | CCc1nnc(NC(=O)C2Cc3ccccc3CN2S(=O)(=O)c2ccc(C)cc2)s1 (stereo unspecified) | -13.9% | –
24 | CCCNC(=O)CC(NS(=O)(=O)c1ccc(Cl)cc1)c1ccco1 (stereo unspecified) | -15.2% | –
25 | Cc1ccc(CS(=O)(=O)CCC(=O)NCCN2CCCC2)cc1 | -5.06% | –
26 | Cc1ccc(NC(=O)CCN2C(=O)c3ccncc3C2=O)cc1 | -35% | –
